# Source: PubChem
# Rab9 promoter act – activates the Rab9 promoter; hit rate 2.8% among 320,000; AID 485297; Huh7 Rab9 promoter-luciferase reporter, luminescence, 24 h; Potency, µM (titrated, usually from 9.22 µM), for inactives: top-dose activation, negative = inhibition, actives largely listed as activators; also: % of control where 0% means no effect; nearly all actives have a fitted effect of over 60% in size
#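 Using Huh7 cells stably transfected with Rab9 promoter–luciferase, compounds were incubated 24 h at 37 °C, 5% CO2; luciferase luminescence was read 10 min after reagent addition.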
# NPC1 prom act – NPC1 promoter activation; hit rate 2.4% among 320,000; Potency, µM (highest dose often 9.22 µM), for the others: at the top dose activation, usual class: activators; AID 485313; Huh7 NPC1 promoter luciferase reporter, 24 h; also: % of control where 0% means no effect; nearly all actives have a fitted effect of over 60% in size
#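 Readout is luciferase luminescence, reflecting NPC1 promoter activation in stably transfected Huh7 cells after 24 h compound exposure at 37 °C in reduced-serum medium with 10% FBS.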
# FLuc modulator – counter-screen for miR-21 project: firefly luciferase inhibitors or activators; purified FLuc, Km substrates, luminescence inhibition; Potency, µM (doses to about 57.5 µM), for inactives: at the highest dose activity change, negative = inhibition, most hits filed as inhibitors; hit rate 6.9% among 360,000; AID 588342;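 also: plate controls were vehicle for no effect and reference inhibitor for full effect; nearly all actives have a fitted effect of over 55% in size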
# Target sequence (P08659 whole entry, looked up): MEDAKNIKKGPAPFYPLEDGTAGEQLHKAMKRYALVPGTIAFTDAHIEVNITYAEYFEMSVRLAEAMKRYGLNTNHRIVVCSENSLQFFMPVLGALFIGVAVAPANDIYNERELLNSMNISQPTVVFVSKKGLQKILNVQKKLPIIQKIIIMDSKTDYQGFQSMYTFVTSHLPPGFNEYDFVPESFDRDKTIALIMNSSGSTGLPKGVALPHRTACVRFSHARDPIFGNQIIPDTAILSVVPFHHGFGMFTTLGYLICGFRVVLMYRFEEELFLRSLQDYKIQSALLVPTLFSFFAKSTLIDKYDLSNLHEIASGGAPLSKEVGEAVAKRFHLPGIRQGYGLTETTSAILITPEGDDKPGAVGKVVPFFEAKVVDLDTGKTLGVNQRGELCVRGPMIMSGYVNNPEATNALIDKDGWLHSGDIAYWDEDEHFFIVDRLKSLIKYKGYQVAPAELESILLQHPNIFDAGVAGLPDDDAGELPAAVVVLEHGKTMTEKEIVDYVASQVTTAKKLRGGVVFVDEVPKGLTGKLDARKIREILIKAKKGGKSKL
#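 Biochemical qHTS of compounds, final roughly 60 µM downward over six points, against 10 nM purified firefly luciferase using Km concentrations of substrates (10 uM D-luciferin, 10 uM ATP) in Tris acetate pH 7.5 buffer; luminescence output.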
# ELG1 genotox – inducers of genotoxicity in HEK293T ELG1-luciferase cells; HEK293T ELG1-luciferase reporter, luminescence, 16 h; AID 504466; hit rate 1.3% among 330,000; Potency, µM (series often up to 46 µM), for inactives: at the highest dose activity change, positive = activation, usual class: activators; also: % of control where 0% means no effect; nearly all actives have a fitted effect of over 60% in size
#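 Step 1: seed 2,000 HEK293T ELG1-luciferase cells per well. Step 2: add compound or DMSO, incubate 16 hr at 37 °C. Step 3: ONE-Glo, 30 min at room temperature, read luminescence.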
# SMN2 splice enh – increases expression of the SMN2 splice variant | HEK293 SMN2-luciferase splicing reporter, luminescence, 30-36 h | Potency, µM (series often up to 46.1 µM), for the others: at the highest dose activity change, positive = activation, hits mostly activators | hit rate 2.8% among 210,000 | AID 1458; also: % of control where 0% means no effect; nearly all actives have a fitted effect of over 55% in size
#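 HEK293 cells carry an SMN2 minigene-luciferase reporter in which exon 7 inclusion puts luciferase in frame. Cells were seeded at 2000 cells/well, attached for 10-12 hours, then exposed to compounds for 30-36 hours at 37C before ONE-Glo luminescence.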
# * hit, by the source's call; ? = inconclusive; / = not tested or not shown. In the library only some 7.5% were active in any assay of this set; here they are far more common. Calls follow the shape of the dose curve; as a rule, active = well fitted curve in the direction sought with a large enough effect; inconclusive = small, poorly fitted or top-dose-only effect, or another doubt; inactive = no such curve, though single readings can be large; an effect the other way counts as inactive or inconclusive. Potency is read from the fitted curve at half-maximal effect.
SMILES,Rab9 promoter act,NPC1 prom act,FLuc modulator,ELG1 genotox,SMN2 splice enh
COc1ccc(-c2cnc(-c3cccnc3)o2)cc1,/,/,/,/,11.2µM*
Cc1cc(C(=O)Nc2ccc3c(c2)OCCO3)c2ccccc2n1,2.1%,0.6%,-2.9%,7.8%,-17.6%
Cc1cccc(C(=O)Nc2cccc(OCc3cc(=O)n4cc(C)sc4n3)c2)c1,/,/,-9.0%,/,-3.0%
Cc1ccc(-c2csc3nc(C)n(N)c(=O)c23)o1,?,?,?,16.4µM*,4.5%
COc1cccc(/C=N/NC(=O)c2cccc(N3CCCC3=O)c2)c1,?,?,9.53µM*,4.11µM*,/
COC(=O)N/N=C/c1ccc(-c2ccc(Cl)cc2Cl)o1,8.5%,-3.0%,?,4.7%,/
CCc1ccc(NC(=O)c2cc3ccccn3n2)cc1,/,/,1.9µM*,/,/
O=C(COc1ccc(Cl)cc1)NCC(c1ccco1)S(=O)(=O)c1ccc(F)cc1 (stereo not drawn),/,/,-9.5%,/,/
CC(=O)c1ccc(C(=O)N2CCC(n3nccc3NC(=O)C3CC3)CC2)cc1,7.0%,-1.0%,6.7%,1.5%,/
COc1ccc(NC(=O)c2oc3ccccc3c2NC(=O)C23CC4CC(CC(C4)C2)C3)cc1,/,/,-1.8%,/,-5.1%
Cc1cc(N=Cc2c(O)ccc3cc(Br)ccc23)no1,-0.8%,-0.7%,0.0%,-1.9%,-2.0%
NNc1nc(Nc2ccccc2)nc(Nc2ccccc2)n1,-0.2%,9.2%,?,-2.4%,-3.9%
Cc1cc(/C=C(\C#N)C(=O)Nc2ccccc2)c(C)n1-c1ccc(F)cc1,/,/,2.69µM*,/,2.2%
Cc1cccc(NC(=O)/C(C#N)=C/c2ccc[nH]2)c1C,3.98µM*,?,-11.8%,?,/
CCOC(=O)c1sc(Nc2ccc(Br)cc2)nc1C,16.6%,15.5%,19µM*,7.8%,/
O=C(CCN1C(=O)c2ccccc2C1=O)Nc1ccc(-c2nc3ccccc3s2)cc1,0.398µM*,1.26µM*,?,10.3µM*,/
Cc1cc(/C=N/NC(=O)c2cccs2)c(C)n1-c1ccccc1,0.794µM*,0.631µM*,0.0849µM*,?,?
COc1ccccc1C(=O)n1nc(-c2ccccc2)nc1NCc1ccco1,1.5%,17.2%,1.8%,13.2%,12.6µM*
Cc1cc(/C=N/NC(=O)c2cccc([N+](=O)[O-])c2)c(C)n1-c1ccccc1,20.2%,-0.5%,1.69µM*,?,27.1%
Cc1c(NC(=O)COC(=O)c2ccc(O)cc2)c(=O)n(-c2ccccc2)n1C,-0.4%,-0.4%,-0.4%,1.1%,/
O=C(c1cc(COc2cccc3cnccc23)on1)N1CCCC(CCCO)C1 (stereo not drawn),-29.1%,-31.2%,1.2%,-7.2%,/
COC(=O)C1=C(N)OC2=C(C(=O)CC(C)(C)C2)C1c1cc2c(cc1Cl)OCO2 (stereo not drawn),-0.1%,-4.2%,12.3%,1.9%,/
O=C(Nc1ccc2c(c1)OCO2)c1ccc(COc2ccc3c(c2)CCC3)o1,3.98µM*,?,19µM*,?,11.2µM*
Cc1ccc(-c2nnc(COC(=O)c3cccs3)o2)cc1,20.9%,?,6.75µM*,?,/
NC(=O)COC(=O)C12CC3CC(CC(O)(C3)C1)C2,4.1%,-7.6%,0.0%,1.4%,6.9%
SMILES,Rab9 promoter act,NPC1 prom act,FLuc modulator,ELG1 genotox,SMN2 splice enh
COc1cc(C(=O)Nc2cccc(NC(=O)c3ccccc3)c2)cc(OC)c1OC,2.4%,-0.8%,15.1µM*,-8.2%,/
O=C(Nc1ccc2c(c1)N(S(=O)(=O)c1cccs1)CCC2)c1c(F)cccc1F,-4.5%,-0.7%,0.5%,4.1%,/
CC(C)Oc1ccccc1/C=N/NC(=O)c1ccccc1Cl,-0.4%,25.6%,?,0.5%,/
N/C(=N\OC(=O)c1ccccc1Cl)c1ccccc1,3.16µM*,3.16µM*,0.379µM*,?,11.2µM*
Cc1oc2ncnc(N3CCCCC3)c2c1C(=O)N1CCN(c2cccc(C(F)(F)F)c2)CC1,/,/,-4.3%,/,/
CC(C)S(=O)(=O)c1nsc2nc(=O)c(/C=C3\C=Nc4ccccc43)c(N)n12,-2.2%,-1.2%,?,0.0%,7.0%
CCC(=O)Oc1ccc(NC(=O)c2ccco2)cc1,5.3%,1.6%,12µM*,9.2%,9.4%
CCn1c(=S)[nH]c2cc(S(=O)(=O)N3CCCCC3)ccc21,-3.5%,-2.6%,7.3%,9.2µM*,/
Cc1ccc(C(=O)Nc2nnc(CC(=O)N/N=C/c3ccc(O)c(O)c3)s2)cc1,-4.6%,19.9%,4.78µM*,5.9%,/
C/C(=N\NC(=O)CSc1nc2ccccc2o1)c1ccc(O)cc1,3.5%,1.2%,16.9µM*,9.3%,10.5%
CCOC(=O)CNC(=O)c1sc(NC(=O)c2ccccc2F)nc1C,?,?,10.7µM*,9.2µM*,/
CCOC(=O)c1c(C)oc2c1c(C=NCC1CCCO1)c(O)c1ccccc12 (stereo not drawn),-3.1%,-0.5%,9.53µM*,-10.7%,24.9%
CC(C)Oc1ccc(/C(O)=C2/C(=O)C(=O)N(CCN3CCNCC3)C2c2cccc([N+](=O)[O-])c2)cc1 (stereo not drawn),-5.9%,-9.6%,6.2%,-4.8%,/
CC(C)c1ccc(C2=CC(c3cccc(Cl)c3)n3ncnc3N2)cc1 (stereo not drawn),/,/,-16.3%,/,/
Cc1cccc(-n2cnc(C(=O)NC3CCCCCC3)c2)n1,3.55µM*,2.51µM*,15.1µM*,?,?
Cn1cnc2cc(NCc3ccc(Cl)cc3)ccc21,0.891µM*,2.51µM*,16.9µM*,?,/
Cc1ccc(Nc2nnc(SCC(=O)NC3CCCc4ccccc43)s2)cc1 (stereo not drawn),-4.0%,-5.6%,?,-5.5%,-34.9%
O=C(Nc1ccc2sccc2c1)c1ccc(Cl)s1,1µM*,1.41µM*,0.675µM*,1.46µM*,7.08µM*
Cc1ccc(Cl)cc1N1CCN(S(=O)(=O)c2ccc3oc(=O)c4ncn(C)c4c3c2)CC1,/,/,3.4%,/,-13.1%
CCC(C)NS(=O)(=O)c1ccc(NC(=O)c2cccs2)cc1 (stereo not drawn),-2.3%,-8.3%,-1.1%,-2.3%,/
Cc1cc(C)c2c(=O)n(CC(=O)Nc3ccc(Br)c(C)c3)sc2n1,0.2%,0.7%,8.49µM*,0.2%,/
CCC(=O)Nc1cccc(-n2nnnc2SCC(=O)c2ccc(C)c(C)c2)c1,16.7%,16.9%,15.1µM*,11.6%,-9.9%
Cc1ccc(-c2noc(C3CCCN(C(=O)c4ccccc4)C3)n2)o1 (stereo not drawn),?,?,19µM*,9.2µM*,?
C=CCn1c(C)cc(C(=O)CSc2nnc(NC(C)C)s2)c1C,15.0%,27.1%,?,1.4%,10.2%
Cc1ccc(-c2oc3ccccc3c(=O)c2O)cc1,26.7%,25.2%,?,23.1µM*,5.5%
COc1ccc(C(=O)N/N=C(/C)c2cccc(NC(=O)C(F)(F)F)c2)cc1,?,3.55µM*,10.7µM*,?,10µM*
Cc1c(NS(=O)(=O)c2cc(C(=O)NCC3CCCO3)cc(Cl)c2Cl)c(=O)n(-c2ccccc2)n1C (stereo not drawn),-2.7%,2.1%,2.8%,9.0%,/
Cc1ccc(C2=NN(C(=O)c3ccco3)C(O)(C(F)(F)F)C2)cc1 (stereo not drawn),-2.0%,-1.2%,19µM*,-1.7%,/
CC(=O)Nc1ccc(NC(=S)NC(=O)c2oc3ccccc3c2C)cc1,5.7%,0.7%,0.3%,10.5%,-24.2%
